Read-out in assay [1]: CD69, CD69 (gene 969)
In words: BSK_SAg_CD69: BioMAP Diversity Plus: SAg Assay for CD69 Biomarker Activity (AID 2283089).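 On AC50: cell surface CD69 protein quantified by ELISA with fluorescence detection.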 To be noted: primary human HUVEC with PBMC; actives raise or lower the signal. In short, it runs like this:
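Endothelial/PBMC co-culture; chemical added; 24 h incubation; CD69 ELISA with fluorescence detection; bidirectional fit vs DMSO.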

Read-out in assay [2]: Monocyte Chemoattractant Protein-1 (MCP1), CCL2 (gene 6347)
The assay can be described thus: BSK_SAg_MCP1: BioMAP Diversity Plus: SAg Assay for Monocyte Chemoattractant Protein-1 (MCP1) Biomarker Activity (AID 2283090). To be noted: primary human HUVEC with PBMC; actives raise or lower the signal. In a few lines: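 Values derive from bidirectional fitting of ELISA-measured MCP1 against DMSO controls. Readings were taken 24 h after dosing human vascular endothelial cells co-cultured with peripheral blood mononuclear cells under superantigen stimulation.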

Read-out in assay [3]: E-selectin (Homo sapiens) (UniProt P16581)
In words: BSK_SAg_Eselectin: BioMAP Diversity Plus: SAg Assay for Eselectin Biomarker Activity (AID 2283091). To be noted: primary human HUVEC with PBMC; actives raise or lower the signal. In a few lines:
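Primary human endothelial cells and peripheral blood mononuclear cells were co-cultured and exposed to chemical for 24 hours. E-selectin levels were then quantified by ELISA, with bidirectional curve fitting normalised to DMSO controls.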

Read-out in assay [4]: Monokine induced gamma interferon (MIG), CXCL9 (gene 4283)
The assay can be described thus: BSK_SAg_MIG: BioMAP Diversity Plus: SAg Assay for Monokine induced gamma interferon (MIG) Biomarker Activity (AID 2283092). To be noted: primary human HUVEC with PBMC; actives raise or lower the signal. In short, it runs like this:
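Measures CXCL9 protein by ELISA in a human vascular primary-cell co-culture (umbilical vein endothelium with PBMC) 24 h after chemical addition. Activity is scored up or down from the DMSO control.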

A short description of assay [5]: BSK_SAg_PBMCCytotoxicity: PBMC Cytotoxicity Assessment in the BioMAP Diversity Plus: SAg Assay (AID 2283093).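 Further: PBMC viability measured as Alamar Blue reduction fluorescence at 546/580 nm; fitted both ways against DMSO so a hit may be loss or gain of signal.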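 On AC50: PBMC superantigen activated with SEB plus TSST-1 one hour after compound addition.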 To be noted: primary human HUVEC with PBMC. In short, it runs like this:
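Alamar Blue reduction (6 h, 546/580 nm) reports PBMC cytotoxicity after 90 h superantigen activation (SEB, TSST-1; 20 ng/mL final each) with 1 h compound pre-treatment. Gain or loss of signal fitted versus DMSO.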

The nature of assay [6]: BSK_SAg_Proliferation: Cell Proliferation Assessment in the BioMAP Diversity Plus: SAg Assay (AID 2283095).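 Further: relative cell number as total protein by SRB absorbance in sub-confluent culture.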 To be noted: primary human HUVEC with PBMC. In short, it runs like this: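 Absorbance of sulforhodamine B at 560 nm reports total protein in a human vascular endothelial/PBMC co-culture after 96 h chemical exposure. Gain or loss of signal is fitted in both directions against DMSO.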

Assay [7] can be described thus: BSK_SAg_SRB: Viability Assessment in the BioMAP Diversity Plus: SAg Assay (AID 2283096).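 Further: cells read one day after compound addition; hits may be either gain or loss of signal compared with DMSO.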 To be noted: primary human HUVEC with PBMC. In a few lines:
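This overt-cytotoxicity endpoint quantifies protein in human endothelial/PBMC co-cultures at 24 h using SRB absorbance (560 nm) after trichloroacetic acid fixation. Values reflect signal change from the DMSO negative control, fitted bidirectionally.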

Assay [8] has as its target human CYP1A1, CYP1A1 (gene 1543) (UniProt P04798). The assay can be described thus: NVS_ADME_hCYP1A1: NovaScreen (NVS) CYP450-related Enzyme Activity (ADME) Assay for human CYP1A1 (AID 2283100; active means hit-call score of the fitted dose curve at least 0.9, where 1 is the maximum). In short, it runs like this: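 Compounds first went through duplicate single-concentration testing at 10 uM against purified CYP1A1. Those passing a threshold such as 30% inhibition entered singleton dose-response, highest concentration 20 uM. Signal was fluorescence measured after 1 hour.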

Assay [9] has as its target human CYP2B6, CYP2B6 (gene 1555) (UniProt P20813). The assay can be described thus: NVS_ADME_hCYP2B6: NovaScreen (NVS) CYP450-related Enzyme Activity (ADME) Assay for human CYP2B6 (AID 2283101; active means hit-call score of the fitted dose curve at least 0.9, where 1 is the maximum). In a few lines: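 Recombinant protein, specific fluorescent substrate, read at 1 h post-dosing. Primary: single 10 uM, duplicate; follow-up: concentration series. Activity = signal loss vs acetonitrile baseline, with positive and negative controls on every plate.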

For assay [10], the target named is Cytochrome P450 2C18 (Homo sapiens) (UniProt P33260). The assay can be described thus: NVS_ADME_hCYP2C18: NovaScreen (NVS) CYP450-related Enzyme Activity (ADME) Assay for human CYP2C18 (AID 2283103). In a few lines:
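Enzyme activity measured by fluorescence 0.5 h after compound addition, using recombinant CYP2C18 and a specific substrate. Actives from duplicate 10 uM screening were retested in concentration series (top 20 uM); acetonitrile served as negative baseline.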

Assay [11] concerns the target human CYP2J2, CYP2J2 (gene 1573) (UniProt P51589). In words: NVS_ADME_hCYP2J2: NovaScreen (NVS) CYP450-related Enzyme Activity (ADME) Assay for human CYP2J2 (AID 2283106; active means hit-call score of the fitted dose curve at least 0.9, where 1 is the maximum). In a few lines:
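Chemicals were first tested at 10 uM in duplicate, and hits meeting criteria such as 30% inhibition were run in singleton concentration series with a 20 uM top concentration. Enzyme activity of recombinant CYP2J2 was measured by fluorescence after 1 h, relative to acetonitrile.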

Assay [12] has as its target human CYP2D6, CYP2D6 (gene 1565) (UniProt P10635). In words: NVS_ADME_hCYP2D6: NovaScreen (NVS) CYP450-related Enzyme Activity (ADME) Assay for human CYP2D6 (AID 2283107; active means hit-call score of the fitted dose curve at least 0.9, where 1 is the maximum). In a few lines:
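Compounds were first tested in duplicate at 10 uM against recombinant enzyme produced in insect cells, with substrate turnover measured by fluorescence after 1 hour. Decreased signal, referenced to acetonitrile vehicle, was taken as reduced enzyme activity. Active chemicals went on to concentration-response testing.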

The target in assay [13] is human CYP2C9, CYP2C9 (gene 1559) (UniProt P11712). In words: NVS_ADME_hCYP2C9: NovaScreen (NVS) CYP450-related Enzyme Activity (ADME) Assay for human CYP2C9 (AID 2283108; active means hit-call score of the fitted dose curve at least 0.9, where 1 is the maximum). In short, it runs like this:
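Cell-free assay of recombinant human CYP2C9 produced in Sf9 cells, with enzyme activity read by fluorescence intensity 0.75 h after compound addition. Loss of signal versus an acetonitrile negative control indicates inhibition. Primary screen used 10 uM in duplicate; actives were retested in concentration series.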

The target of assay [14] is Cytochrome P450 2C19 (Homo sapiens) (UniProt P33261). The assay can be described thus: NVS_ADME_hCYP2C19: NovaScreen (NVS) CYP450-related Enzyme Activity (ADME) Assay for human CYP2C19 (AID 2283113; active means hit-call score of the fitted dose curve at least 0.9, where 1 is the maximum;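 further: potency for inhibition seen as loss of fluorescent signal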). In short, it runs like this: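 Chemicals first screened in duplicate at 10 uM against recombinant human enzyme produced in insect cells; confirmed actives then run as concentration series. Fluorogenic substrate turnover read by fluorescence after 1 h, normalised to acetonitrile.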

Assay [15] addresses human CYP19A1, CYP19A1 (gene 1588) (UniProt P11511). The assay can be described thus: NVS_ADME_hCYP19A1: NovaScreen (NVS) CYP450-related Enzyme Activity (ADME) Assay for human CYP19A1 (AID 2283098; active means hit-call score of the fitted dose curve at least 0.9, where 1 is the maximum;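 on AC50: potency for inhibitors seen as loss of fluorescent enzyme signal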). In a few lines:
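Compounds were first screened at 10 uM in duplicate against purified enzyme, with a fluorogenic substrate and fluorescence intensity detection after 0.5 h. Inhibition appears as reduced signal against acetonitrile control.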

Assay [16] concerns the target human CYP2C8, CYP2C8 (gene 1558) (UniProt P10632). The assay can be described thus: NVS_ADME_hCYP2C8: NovaScreen (NVS) CYP450-related Enzyme Activity (ADME) Assay for human CYP2C8 (AID 2283104). In short, it runs like this:
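Fluorescence readout of substrate turnover by recombinant CYP2C8 after 0.5 h, baseline acetonitrile. Single-concentration duplicate screen at 10 uM preceded singleton concentration series (max 20 uM) for compounds passing the inhibition threshold.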

Molecules are shown by their SMILES. Inconclusive results are not listed. Calls of active or inactive are those of the source. How the source made its calls, unless noted: active means hit-call score of the fitted dose curve at least 0.9, where 1 is the maximum; inactive means score below 0.9.

Usually AC50 stands for the midpoint of the concentration-response curve, whichever way the signal moves.

Chain of human CYP1A1, CYP1A1 (gene 1543) (P04798 whole entry, looked up): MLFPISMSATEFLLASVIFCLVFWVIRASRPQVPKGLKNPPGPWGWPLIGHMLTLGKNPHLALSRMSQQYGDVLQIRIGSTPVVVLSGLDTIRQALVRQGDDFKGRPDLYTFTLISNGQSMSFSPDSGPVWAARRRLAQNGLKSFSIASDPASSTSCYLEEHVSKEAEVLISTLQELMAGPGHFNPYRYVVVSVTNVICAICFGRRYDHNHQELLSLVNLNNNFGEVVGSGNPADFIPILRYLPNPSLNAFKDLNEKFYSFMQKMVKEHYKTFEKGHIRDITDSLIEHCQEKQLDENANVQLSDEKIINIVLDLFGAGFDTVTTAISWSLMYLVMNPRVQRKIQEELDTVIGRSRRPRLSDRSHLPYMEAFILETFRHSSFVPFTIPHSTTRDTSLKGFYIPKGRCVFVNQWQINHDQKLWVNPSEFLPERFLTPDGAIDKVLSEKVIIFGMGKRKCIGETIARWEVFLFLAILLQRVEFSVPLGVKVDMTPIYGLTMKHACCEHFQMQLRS
Chain of human CYP19A1, CYP19A1 (gene 1588) (P11511 whole entry, looked up): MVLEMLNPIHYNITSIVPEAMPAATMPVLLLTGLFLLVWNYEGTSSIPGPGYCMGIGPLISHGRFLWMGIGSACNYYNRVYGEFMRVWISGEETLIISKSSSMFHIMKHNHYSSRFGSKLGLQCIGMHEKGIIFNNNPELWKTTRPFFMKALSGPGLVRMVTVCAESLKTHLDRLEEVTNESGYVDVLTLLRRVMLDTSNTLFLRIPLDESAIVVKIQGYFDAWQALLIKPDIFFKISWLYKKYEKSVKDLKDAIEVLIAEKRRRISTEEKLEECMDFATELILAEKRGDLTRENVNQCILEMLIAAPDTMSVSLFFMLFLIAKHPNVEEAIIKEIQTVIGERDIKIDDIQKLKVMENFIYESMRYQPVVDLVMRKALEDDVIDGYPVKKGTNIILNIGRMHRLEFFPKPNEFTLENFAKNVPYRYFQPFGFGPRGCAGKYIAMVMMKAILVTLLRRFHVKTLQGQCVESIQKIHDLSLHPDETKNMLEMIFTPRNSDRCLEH
Chain of human CYP2D6, CYP2D6 (gene 1565) (P10635 whole entry, looked up): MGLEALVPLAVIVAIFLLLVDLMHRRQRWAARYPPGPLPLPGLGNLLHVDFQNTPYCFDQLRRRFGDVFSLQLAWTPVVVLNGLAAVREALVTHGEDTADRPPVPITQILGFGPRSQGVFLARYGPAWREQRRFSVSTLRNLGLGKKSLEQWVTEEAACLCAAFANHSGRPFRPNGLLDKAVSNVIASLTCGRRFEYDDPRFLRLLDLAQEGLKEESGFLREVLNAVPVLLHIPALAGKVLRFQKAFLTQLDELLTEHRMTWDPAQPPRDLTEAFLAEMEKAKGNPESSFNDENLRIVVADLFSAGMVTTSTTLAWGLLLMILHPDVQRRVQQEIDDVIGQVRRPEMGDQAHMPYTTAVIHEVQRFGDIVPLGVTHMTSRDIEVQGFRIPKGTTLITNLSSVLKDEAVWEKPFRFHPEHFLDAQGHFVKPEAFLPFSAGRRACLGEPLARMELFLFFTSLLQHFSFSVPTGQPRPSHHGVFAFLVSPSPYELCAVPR
Chain of E-selectin (Homo sapiens) (P16581 whole entry, looked up): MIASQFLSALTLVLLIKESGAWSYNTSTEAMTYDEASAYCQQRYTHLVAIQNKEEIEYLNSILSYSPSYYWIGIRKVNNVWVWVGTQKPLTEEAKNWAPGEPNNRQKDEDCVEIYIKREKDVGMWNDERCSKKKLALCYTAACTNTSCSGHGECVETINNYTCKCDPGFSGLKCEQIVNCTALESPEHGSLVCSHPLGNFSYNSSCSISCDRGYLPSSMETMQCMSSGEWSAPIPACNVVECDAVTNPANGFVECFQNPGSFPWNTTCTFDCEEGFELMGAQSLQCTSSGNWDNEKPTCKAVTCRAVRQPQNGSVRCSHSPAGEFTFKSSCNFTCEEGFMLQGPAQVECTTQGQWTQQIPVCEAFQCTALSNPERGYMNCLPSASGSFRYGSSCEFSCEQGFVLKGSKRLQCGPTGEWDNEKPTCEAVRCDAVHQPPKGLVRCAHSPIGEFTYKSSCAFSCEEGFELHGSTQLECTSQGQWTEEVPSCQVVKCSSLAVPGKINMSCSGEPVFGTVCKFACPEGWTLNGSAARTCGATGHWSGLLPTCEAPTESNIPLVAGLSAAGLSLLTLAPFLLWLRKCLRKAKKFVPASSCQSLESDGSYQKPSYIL
Chain of human CYP2C9, CYP2C9 (gene 1559) (P11712 whole entry, looked up): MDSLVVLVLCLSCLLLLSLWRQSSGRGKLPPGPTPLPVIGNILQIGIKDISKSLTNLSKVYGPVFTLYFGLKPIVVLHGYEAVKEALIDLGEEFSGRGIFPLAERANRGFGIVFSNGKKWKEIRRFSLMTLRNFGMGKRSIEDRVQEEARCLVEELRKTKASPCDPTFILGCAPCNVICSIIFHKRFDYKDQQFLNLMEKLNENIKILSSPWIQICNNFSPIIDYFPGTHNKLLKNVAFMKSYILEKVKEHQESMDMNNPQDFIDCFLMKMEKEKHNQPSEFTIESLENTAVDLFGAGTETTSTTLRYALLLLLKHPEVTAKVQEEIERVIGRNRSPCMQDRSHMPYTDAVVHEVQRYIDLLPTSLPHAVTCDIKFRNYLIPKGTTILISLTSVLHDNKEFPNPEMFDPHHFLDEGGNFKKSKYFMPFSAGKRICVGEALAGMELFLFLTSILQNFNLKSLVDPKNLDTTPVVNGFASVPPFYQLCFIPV
Chain of Cytochrome P450 2C18 (Homo sapiens) (P33260 whole entry, looked up): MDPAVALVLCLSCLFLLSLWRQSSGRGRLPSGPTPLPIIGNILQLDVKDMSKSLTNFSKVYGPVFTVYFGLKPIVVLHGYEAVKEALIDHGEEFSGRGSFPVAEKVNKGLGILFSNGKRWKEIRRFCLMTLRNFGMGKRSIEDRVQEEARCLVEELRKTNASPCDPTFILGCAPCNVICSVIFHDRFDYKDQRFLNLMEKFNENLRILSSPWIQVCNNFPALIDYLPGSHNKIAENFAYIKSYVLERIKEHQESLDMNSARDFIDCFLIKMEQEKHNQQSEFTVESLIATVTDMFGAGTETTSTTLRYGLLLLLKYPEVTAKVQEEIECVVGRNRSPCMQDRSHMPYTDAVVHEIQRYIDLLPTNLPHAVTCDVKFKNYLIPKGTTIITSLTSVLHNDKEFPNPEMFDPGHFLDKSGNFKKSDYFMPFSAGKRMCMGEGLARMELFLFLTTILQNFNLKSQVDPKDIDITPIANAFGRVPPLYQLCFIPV
Chain of human CYP2B6, CYP2B6 (gene 1555) (P20813 whole entry, looked up): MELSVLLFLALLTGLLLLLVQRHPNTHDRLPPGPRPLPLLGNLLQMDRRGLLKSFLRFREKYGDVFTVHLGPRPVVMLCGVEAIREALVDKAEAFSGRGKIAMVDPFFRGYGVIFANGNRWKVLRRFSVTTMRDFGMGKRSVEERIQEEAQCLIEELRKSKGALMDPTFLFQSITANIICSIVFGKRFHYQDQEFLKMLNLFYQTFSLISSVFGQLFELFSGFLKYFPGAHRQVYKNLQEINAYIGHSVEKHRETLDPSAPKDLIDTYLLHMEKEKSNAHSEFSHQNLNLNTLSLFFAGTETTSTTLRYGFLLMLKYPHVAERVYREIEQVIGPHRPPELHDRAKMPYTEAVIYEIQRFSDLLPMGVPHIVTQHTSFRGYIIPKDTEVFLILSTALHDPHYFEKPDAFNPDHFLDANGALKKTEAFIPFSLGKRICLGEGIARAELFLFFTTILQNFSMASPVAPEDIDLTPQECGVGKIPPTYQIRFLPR
Chain of human CYP2J2, CYP2J2 (gene 1573) (P51589 whole entry, looked up): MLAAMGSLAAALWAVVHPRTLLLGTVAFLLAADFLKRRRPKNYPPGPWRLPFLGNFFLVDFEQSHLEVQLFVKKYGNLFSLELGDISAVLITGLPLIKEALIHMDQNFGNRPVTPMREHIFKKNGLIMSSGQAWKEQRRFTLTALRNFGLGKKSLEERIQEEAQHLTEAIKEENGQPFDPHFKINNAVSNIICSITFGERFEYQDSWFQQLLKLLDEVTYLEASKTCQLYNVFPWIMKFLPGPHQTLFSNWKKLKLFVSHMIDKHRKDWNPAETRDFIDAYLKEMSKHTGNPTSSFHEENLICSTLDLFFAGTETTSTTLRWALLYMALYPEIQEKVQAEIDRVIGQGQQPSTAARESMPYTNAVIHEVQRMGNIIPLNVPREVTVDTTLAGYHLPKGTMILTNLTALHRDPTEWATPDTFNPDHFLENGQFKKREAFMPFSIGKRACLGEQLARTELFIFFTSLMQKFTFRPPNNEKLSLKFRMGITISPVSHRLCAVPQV
Chain of human CYP2C8, CYP2C8 (gene 1558) (P10632 whole entry, looked up): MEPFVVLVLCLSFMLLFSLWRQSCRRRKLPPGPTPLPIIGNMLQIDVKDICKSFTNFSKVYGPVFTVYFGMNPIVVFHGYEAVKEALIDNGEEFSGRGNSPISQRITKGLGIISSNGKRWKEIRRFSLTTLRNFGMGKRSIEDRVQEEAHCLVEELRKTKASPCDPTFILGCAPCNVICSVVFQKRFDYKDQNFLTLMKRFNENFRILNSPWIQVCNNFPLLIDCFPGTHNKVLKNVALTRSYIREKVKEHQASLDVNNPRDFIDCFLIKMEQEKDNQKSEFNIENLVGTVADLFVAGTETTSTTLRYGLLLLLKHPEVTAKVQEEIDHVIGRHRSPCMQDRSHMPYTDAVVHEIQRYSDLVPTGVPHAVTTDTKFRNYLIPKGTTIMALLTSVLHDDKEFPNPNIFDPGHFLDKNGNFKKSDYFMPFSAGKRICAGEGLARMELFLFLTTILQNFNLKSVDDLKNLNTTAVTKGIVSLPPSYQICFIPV

For `CCNP(=S)(OC)O/C(C)=C/C(=O)OC(C)C` (centres undefined), the result in [1], in [2], in assay [3], in assay [4], in [5] and in [6] was inactive. Further, the outcome in [7] was inactive. Moreover, the AC50 in assay [8] was 2.43 µM (active); in assay [9], 0.723 µM (active); in assay [10], 2.63 µM (active); in assay [11] it was 1.33 µM (active); in assay [12], 7.62 µM (active); in [13], 1.79 µM (active). Further, in assay [14], the AC50 is 0.107 µM (active).

For the compound `CCCCC(C#N)(Cn1cncn1)c1ccc(Cl)cc1` (centres undefined), the outcome in [1], in assay [2], in assay [3], in [4], in [5] and in [6] was inactive. In addition, the outcome in [7], in [11] and in assay [12] was inactive. The AC50 is 0.789 µM (active) in assay [15]; 10.4 µM (active) in assay [8]; 6.49 µM (active) in [9]; 2.25 µM (active) in assay [10]; 8.72 µM (active) in assay [13]; 0.634 µM (active) in [14].

`Clc1cccc(C(Cl)(Cl)Cl)n1`: the outcome in assay [1], in assay [2], in [3], in assay [4], in assay [5] and in [6] was inactive. In addition, the result in assay [7] was inactive.

Consider `COP(=S)(OC)SCn1nnc2ccccc2c1=O`, for which the half-maximal activity concentration (AC50) in [1] is 20 µM (active); in [3], 10.4 µM (active); in [6], 30.2 µM (active); in [8], 0.363 µM (active); in [9], 0.302 µM (active); in assay [10] it was 1.93 µM (active). The half-maximal activity concentration (AC50) is 6.73 µM (active) in assay [16]; 1.87 µM (active) in assay [11]; 4.19 µM (active) in assay [12]; 5.2 µM (active) in [13]; 0.257 µM (active) in assay [14]. Besides, the outcome in [2], in assay [4], in assay [5] and in assay [7] was inactive.

`CCN(CC)C(=O)C(C)Oc1cccc2ccccc12` (centres undefined): the outcome in assay [1], in [2], in assay [4], in assay [5], in [6] and in assay [7] was inactive. Further, the call in [15] was inactive. Moreover, the AC50 was 1.06 µM (active) in assay [3]; 5.79 µM (active) in assay [9]; 10.8 µM (active) in assay [10]; 4.54 µM (active) in [13]; 1.15 µM (active) in assay [14].

In the case of `CC(C)N1C(=O)N(c2ccccc2)CSC1=NC(C)(C)C`, the half-maximal activity concentration (AC50) in assay [1] was 30.3 µM (active); in assay [2], 34.5 µM (active); in assay [3] it was 27.3 µM (active); in assay [4] it was 38.8 µM (active); in assay [5] it was 32.2 µM (active); in assay [6], 27.4 µM (active). The AC50 in assay [7] was 27.8 µM (active); in assay [10], 8.79 µM (active).

In the case of `CNC(=O)Oc1cccc2ccccc12`, the result in assay [1], in assay [2], in assay [3], in [4], in [7] and in assay [15] was inactive. Besides, the AC50 in [5] is 15.9 µM (active); in [6] it was 22.4 µM (active).

Source of the values: PubChem BioAssay (EPA / NIEHS).
